Laboratory results as given in PubChem BioAssay (NCI).
Where “and” joins values, the source holds several entries; their conditions need not be identical. Equal values may be shown once. About 83,000 compounds went through this panel and 20% of them were active in at least one assay; those are over-represented in the sample as a whole.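 Note: values are percent growth. 100 is the growth of untreated cells, values between 100 and 0 indicate rising inhibition; between -100 and 0 indicates cell death.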 Where a structure was tested more than once in an assay, its records may differ in their call. Calls of active or inactive are those of the source. The calls were made as follows: active = growth percent below 10; inactive = the rest.

Experiments:
Experiment in all cases: NCI-60 one-dose screen, 48 h (100 = growth as untreated, 0 = no growth, -100 = all killed)
Conditions in all cases: 10 µM unless noted
NCI-H23 lung = test system: NCI-H23 lung
NCI-H226 lung = test system: NCI-H226 lung
NCI-H322M lung = test system: NCI-H322M lung
HOP-62 NSCLC = test system: HOP-62 NSCLC
NCI-H460 lung = test system: NCI-H460 lung
HOP-92 NSCLC = test system: HOP-92 NSCLC
NCI-H522 lung = test system: NCI-H522 lung
A549/ATCC NSCLC = test system: A549/ATCC NSCLC
786-0 renal = test system: 786-0 renal
COLO 205 colon = test system: COLO 205 colon
DU-145 prostate = test system: DU-145 prostate
K-562 leukemia = test system: K-562 leukemia
MALME-3M melanoma = test system: MALME-3M melanoma
MDA-MB-231 breast = test system: MDA-MB-231 breast
RXF 393 renal = test system: RXF 393 renal
SF-268 CNS = test system: SF-268 CNS
SF-295 CNS = test system: SF-295 CNS
SF-539 CNS = test system: SF-539 CNS
UACC-257 melanoma = test system: UACC-257 melanoma
M14 melanoma = test system: M14 melanoma

| Compound | growth (NCI-H23 lung) | growth (NCI-H226 lung) | growth (NCI-H322M lung) | growth (HOP-62 NSCLC) | growth (NCI-H460 lung) | growth (HOP-92 NSCLC) | growth (NCI-H522 lung) | growth (A549/ATCC NSCLC) | growth (786-0 renal) | growth (COLO 205 colon) | growth (DU-145 prostate) | growth (K-562 leukemia) | growth (MALME-3M melanoma) | growth (MDA-MB-231 breast) | growth (RXF 393 renal) | growth (SF-268 CNS) | growth (SF-295 CNS) | growth (SF-539 CNS) | growth (UACC-257 melanoma) | growth (M14 melanoma) |
| --- | --- | --- | --- | --- | --- | --- | --- | --- | --- | --- | --- | --- | --- | --- | --- | --- | --- | --- | --- | --- |
| Cc1ccc(/C=C2\CNC/C(=C\c3ccc(C)cc3)C2=O)cc1 | 2.76% (active) | -63.2% (active) | 22.9% (inactive) | 4.5% (active) | -47.1% (active) | 11% (inactive) | -54% (active) | -53.7% (active) | -71.5% (active) | -70.5% (active) | -87.5% (active) | -28.5% (active) | 29.4% (inactive) | -15.9% (active) | -57.4% (active) | -8.61% (active) | -5.11% (active) | -64.5% (active) | -21.1% (active) |  |
| NC1=C(Br)C(=O)c2ncccc2C1=O | -46% (active) | 90.4% (inactive) | 34.9% (inactive) | -73.1% (active) | -73.9% (active) | 34.5% (inactive) | -59.1% (active) | -52.6% (active) | 11.4% (inactive) | 37.9% (inactive) | -57.8% (active) | -44.2% (active) | -85.9% (active) | 19.2% (inactive) | 13.5% (inactive) | -43.9% (active) | -84.3% (active) | -91.5% (active) | -58.4% (active) | -88.7% (active) |
| Cc1ccc2c(c1)sc(-c1ccc(N(C)C)cc1)[n+]2C | 12.2% (inactive) | 17.8% (inactive) | 12.7% (inactive) | 1.81% (active) | -25.7% (active) | -38.6% (active) | 8.21% (active) | 26.6% (inactive) | 7.31% (active) | -83% (active) | 20.4% (inactive) | -21.7% (active) | 0.435% (active) | 2.82% (active) | 39.7% (inactive) | 18.5% (inactive) | -5.75% (active) | 12.5% (inactive) | 4.53% (active) |  |
| CCCCCCCCc1cc(Cl)c(O)c(Cl)c1 | 103% (inactive) | 104% (inactive) | 121% (inactive) | 105% (inactive) | 109% (inactive) | 99.5% (inactive) | 97.6% (inactive) | 98.5% (inactive) | 108% (inactive) | 108% (inactive) | 103% (inactive) | 104% (inactive) | 100% (inactive) | 103% (inactive) | 113% (inactive) | 98.5% (inactive) | 113% (inactive) | 99.5% (inactive) | 104% (inactive) | 107% (inactive) |
| Cc1ccccc1N=C(N)Nc1ccccc1C (tested in a mixture with another compound) | 94.8% (inactive) | 97.1% (inactive) | 99.4% (inactive) | 84.7% (inactive) | 76.1% (inactive) | 76.5% (inactive) | 4.48% (active) | 74.4% (inactive) | 73.9% (inactive) | 85.5% (inactive) | 84.3% (inactive) | 85.8% (inactive) | 102% (inactive) | 68.5% (inactive) | 94.7% (inactive) | 72.2% (inactive) | 104% (inactive) | 72.4% (inactive) | 97.5% (inactive) |  |
| O=C(c1ccccc1)c1cc2ccccc2oc1=O | 94.5% (inactive) | 86.3% (inactive) | 97.7% (inactive) | 88.6% (inactive) | 117% (inactive) | 51.3% (inactive) | 95% (inactive) | 95.9% (inactive) | 102% (inactive) | 119% (inactive) | 114% (inactive) | 111% (inactive) | 90.4% (inactive) | 79.5% (inactive) | 90% (inactive) | 101% (inactive) | 113% (inactive) | 116% (inactive) | 96.9% (inactive) | 104% (inactive) |
| OC(c1cc(-c2ccc(C(F)(F)F)cc2)nc(C(F)(F)F)c1)C1CCCCN1 (stereo unspecified) | 23.4% (inactive) and -44.7% (active) and 62.5% (inactive) | -7.1% (active) and -6.47% (active) and 43.1% (inactive) | 48.2% (inactive) and 29.8% (inactive) and 70.3% (inactive) | -69.8% (active) and -89.1% (active) and 57.1% (inactive) | -77.9% (active) and -77.2% (active) and -47.9% (active) | -18.8% (active) and -58.7% (active) and 36.3% (inactive) | -67.2% (active) and -80.1% (active) and 9.35% (active) | -43% (active) and -44.5% (active) and 35.6% (inactive) | -48.8% (active) and -82.2% (active) and 27% (inactive) | -90.1% (active) and -85.4% (active) and -79.8% (active) | -16.1% (active) and -94.1% (active) and 32.1% (inactive) | -47.5% (active) and -65.5% (active) and -27.9% (active) | 22% (inactive) and -88.6% (active) and 60.1% (inactive) | -57.8% (active) and -85.1% (active) and -19% (active) | -94.4% (active) and -93% (active) and 39% (inactive) | -42.1% (active) and -39.4% (active) and 29.8% (inactive) | 188% (inactive) | -41.7% (active) and -76.5% (active) and 40.2% (inactive) | -68.6% (active) and 68.3% (inactive) and -8.76% (active) | -77% (active) and -84.3% (active) and -76.6% (active) |
| Cc1cc(C(=C2C=CC(=Nc3ccccc3)C=C2)c2ccc(Nc3ccccc3)cc2)ccc1N | -32.2% (active) | -84.4% (active) | -34.4% (active) | -85.2% (active) | -83.9% (active) | -92.9% (active) | -81.3% (active) | -91.9% (active) | -84.1% (active) | -65.1% (active) | -97.2% (active) | 14.1% (inactive) | -63.6% (active) | -56% (active) | -93.7% (active) | -68.7% (active) | -71.9% (active) | -60.8% (active) | -91.6% (active) |  |
